Reference: the supplement of paper PMC10849652
The full data set covers some 8,800 targets. This sample favours those with a hit. About 0.5% of all pairs of compound and target were hits.

What was measured:
Experiment in all cases: log2 fold change, soluble protein after heating vs DMSO (PISA); higher = thermal stabilisation; K562 lysate, 10 uM; active = over 0.2 and 3.5 SD of the protein, either way, in both replicates (recomputed)
erlotinib = compound: C#Cc1cccc(Nc2ncnc3cc(OCCOC)c(OCCOC)cc23)c1 [erlotinib]
Method in brief: (§1)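 K562 pellets were dounce-homogenised in PBS pH 7.4 containing 1 mM MgCl2, and the crude extract, at 1 mg/mL protein, was exposed to 10 μM compound for 30 min. Aliquots were heated for 3 min across 48°C-58°C, pooled, brought to 0.5% NP-40 at 4°C and spun at 21,000xg for 90 min, with the supernatant taken as soluble protein. TMTpro 16plex LC-MS/MS with equalised channel sums quantified that protein. Values are log-two fold changes in thermal stability relative to solvent controls, taken from duplicates.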

[1] = compound: C/C(=N\NC(=O)C1=CC(=CC=C1)S(=O)(=O)N2CCOCC2)/C3=C(C=CC(=C3)Cl)O
Method in brief: as §1

[2] = compound: C1=CC(=CC=C1C2=NC3=C(N2)C=C(C=C3)C(=O)N)OC4=CC=C(C=C4)Cl
Method in brief: as §1

[3] = compound: C1=CC2=C(C=CC(=C2)/C=C\3/C(=O)NC(=NCC4=CC=CS4)S3)N=C1
Method in brief: as §1

[4] = compound: C1=CC2=NC=CN=C2C=C1/C=C/3\C(=O)NC(=O)S3
Method in brief: as §1

[5] = compound: C1=CC=C(C=C1)C2=NC(=C(N2)C3=CC=NC=C3)C4=CC(=C(C=C4)Cl)O
Method in brief: as §1

[6] = compound: C1=CC=C2C(=C1)C3=NNC4=CC=CC(=C43)C2=O
Method in brief: as §1

[7] = compound: C1CCN(C1)C(=O)NC2=CC=CC(=C2)NC3=NC=C(C(=N3)NCCC4=CN=CN4)Br
Method in brief: as §1

[8] = compound: C1CN(CCC1(CC2=CC=C(C=C2)Cl)N)C3=NC=NC4=C3C=CN4
Method in brief: as §1

IRAK-1-4 Inhibitor I = compound: C1COCCN1CCN2C3=CC=CC=C3N=C2NC(=O)C4=CC(=CC=C4)[N+](=O)[O-] [IRAK-1-4 Inhibitor I]
Method in brief: as §1

ibrutinib = compound: C=CC(=O)N1CCC[C@@H](n2nc(-c3ccc(Oc4ccccc4)cc3)c3c(N)ncnc32)C1 [ibrutinib]
Method in brief: as §1

[9] = compound: CC(=O)c1cnc2ccc(-c3cc(Cl)c(O)c(Cl)c3)nc2c1N[C@H]1CC[C@H](CN(C)C)CC1
Method in brief: as §1

ralimetinib = compound: CC(C)(C)Cn1c(N)nc2ccc(-c3[nH]c(C(C)(C)C)nc3-c3ccc(F)cc3)nc21 [ralimetinib]
Method in brief: as §1

[10] = compound: CC(C)(O)CC(=O)NCCn1ccc2ncnc(Nc3ccc(Oc4cccc(C(F)(F)F)c4)c(Cl)c3)c21
Method in brief: as §1

[11] = compound: CC(C)C1=C2N=C(C=C(N2N=C1)NCC3=CC=CC=C3)NCCCCCCN
Method in brief: as §1

[12] = compound: CC1=C(C(CC(=O)N1)C2=CC=C(C=C2)C(F)(F)F)C(=O)NC3=C(C=C4C(=C3)C=NN4)F
Method in brief: as §1

[13] = compound: CC1=C(C2=C(C=C1)C(=O)C3=CC=CC=C3N2CCCN)C
Method in brief: as §1

[14] = compound: CC1=C(C=C(C=C1)NC(=O)C2=CC(=CC=C2)C(C)(C)C#N)NC3=CC4=C(C=C3)N=CN(C4=O)C
Method in brief: as §1

[15] = compound: CC1=C(C=C(C=C1)NC(=O)C2=CC(=CC=C2)N(C)C)NC(=O)C3=CC=C(C=C3)O
Method in brief: as §1

[16] = compound: CC1=CC=C(C=C1)SC2=C3C=C(SC3=CN=C2)C(=O)N
Method in brief: as §1

Measured: log2 fold change

GTF2A1 (UniProt P52655)
inactive: erlotinib 0.031 | [1] -0.008 | [2] 0.015 | [3] 0.026 | [4] -0.01 | [5] -0.038 | [6] -0.061 | [7] -0.04 | [8] -0.01 | IRAK-1-4 Inhibitor I 0.033 | ibrutinib -0.009 | [9] -0.046 | ralimetinib 0.015 | [10] -0.016 | [11] -0.036 | [12] -0.069 | [13] -0.021 | [14] -0.013 | [15] 0.008 | [16] -0.014

GON4L (UniProt Q3T8J9)
Sequence of UniProt Q3T8J9 (Q3T8J9 whole entry, looked up): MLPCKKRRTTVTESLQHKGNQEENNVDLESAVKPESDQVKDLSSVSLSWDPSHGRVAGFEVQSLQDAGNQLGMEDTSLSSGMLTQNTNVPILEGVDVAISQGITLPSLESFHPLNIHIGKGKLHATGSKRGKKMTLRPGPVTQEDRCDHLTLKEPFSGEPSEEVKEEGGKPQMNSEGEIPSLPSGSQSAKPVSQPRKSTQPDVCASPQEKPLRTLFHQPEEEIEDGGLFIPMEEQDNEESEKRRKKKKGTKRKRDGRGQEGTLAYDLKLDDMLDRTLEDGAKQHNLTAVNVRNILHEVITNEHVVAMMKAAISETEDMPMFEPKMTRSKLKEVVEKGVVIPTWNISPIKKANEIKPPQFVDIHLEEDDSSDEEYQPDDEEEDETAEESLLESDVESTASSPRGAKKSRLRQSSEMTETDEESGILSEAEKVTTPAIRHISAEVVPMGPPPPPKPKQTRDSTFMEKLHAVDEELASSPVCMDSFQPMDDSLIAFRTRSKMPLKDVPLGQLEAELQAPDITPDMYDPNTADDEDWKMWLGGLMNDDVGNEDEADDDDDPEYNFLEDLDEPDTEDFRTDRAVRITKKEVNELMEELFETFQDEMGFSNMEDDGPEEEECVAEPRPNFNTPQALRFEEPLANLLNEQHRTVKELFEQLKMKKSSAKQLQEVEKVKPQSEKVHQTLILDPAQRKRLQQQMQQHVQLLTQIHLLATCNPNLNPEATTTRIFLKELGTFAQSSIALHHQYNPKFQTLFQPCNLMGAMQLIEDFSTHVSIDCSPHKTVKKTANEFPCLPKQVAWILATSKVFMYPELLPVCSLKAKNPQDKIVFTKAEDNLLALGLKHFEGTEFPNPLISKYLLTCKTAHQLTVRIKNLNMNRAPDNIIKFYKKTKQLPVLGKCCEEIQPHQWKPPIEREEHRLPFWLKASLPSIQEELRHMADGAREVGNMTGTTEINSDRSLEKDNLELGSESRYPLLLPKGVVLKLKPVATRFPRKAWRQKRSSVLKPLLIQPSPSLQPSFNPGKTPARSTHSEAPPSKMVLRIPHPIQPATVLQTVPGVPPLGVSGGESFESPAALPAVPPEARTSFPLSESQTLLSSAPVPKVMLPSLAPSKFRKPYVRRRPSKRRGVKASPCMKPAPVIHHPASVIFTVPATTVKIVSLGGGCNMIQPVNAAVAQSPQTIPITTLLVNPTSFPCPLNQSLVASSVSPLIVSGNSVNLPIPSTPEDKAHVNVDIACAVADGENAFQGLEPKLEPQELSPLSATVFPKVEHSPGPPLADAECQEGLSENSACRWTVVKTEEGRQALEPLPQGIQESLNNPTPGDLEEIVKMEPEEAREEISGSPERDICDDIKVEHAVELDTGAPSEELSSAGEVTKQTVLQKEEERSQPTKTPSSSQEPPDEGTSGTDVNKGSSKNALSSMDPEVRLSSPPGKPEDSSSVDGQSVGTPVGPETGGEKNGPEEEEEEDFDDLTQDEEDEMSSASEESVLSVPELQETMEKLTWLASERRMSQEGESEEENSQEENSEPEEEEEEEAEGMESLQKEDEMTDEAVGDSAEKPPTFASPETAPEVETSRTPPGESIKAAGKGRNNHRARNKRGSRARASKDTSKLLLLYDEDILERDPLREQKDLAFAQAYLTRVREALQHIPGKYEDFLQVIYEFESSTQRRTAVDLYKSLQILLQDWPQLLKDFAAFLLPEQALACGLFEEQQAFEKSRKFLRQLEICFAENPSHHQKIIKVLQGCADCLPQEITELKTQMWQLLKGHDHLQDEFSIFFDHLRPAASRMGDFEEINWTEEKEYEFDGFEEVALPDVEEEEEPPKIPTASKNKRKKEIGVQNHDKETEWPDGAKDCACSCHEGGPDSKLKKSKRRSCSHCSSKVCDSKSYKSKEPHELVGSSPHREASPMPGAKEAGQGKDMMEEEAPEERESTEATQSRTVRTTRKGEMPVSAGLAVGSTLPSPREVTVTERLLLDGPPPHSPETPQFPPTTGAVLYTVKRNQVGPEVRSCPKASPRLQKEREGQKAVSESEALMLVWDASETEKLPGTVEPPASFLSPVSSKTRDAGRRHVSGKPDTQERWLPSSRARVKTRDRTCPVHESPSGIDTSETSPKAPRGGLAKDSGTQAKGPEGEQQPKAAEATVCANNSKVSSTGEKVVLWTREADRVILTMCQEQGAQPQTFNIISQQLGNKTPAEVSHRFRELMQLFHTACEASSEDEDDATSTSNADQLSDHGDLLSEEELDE
inactive: erlotinib -0.003 | [1] 0.016 | [2] 0.061 | [3] -0.038 | [4] -0.074 | [5] 0.053 | [6] 0.057 | [7] 0.026 | [8] -0.052 | IRAK-1-4 Inhibitor I -0.039 | ibrutinib 0.026 | [9] 0.022 | ralimetinib 0.029 | [10] -0.042 | [11] -0.04 | [12] -0.02 | [13] -0.017 | [14] 0.01 | [15] 0.002 | [16] -0.044

HSPA8 (UniProt E9PK54)
inactive: erlotinib 0.045 | [1] -0.222 | [2] -0.045 | [3] -0.099 | [4] 0.014 | [5] -0.044 | [6] 0 | [7] -0.043 | [8] -0.008 | IRAK-1-4 Inhibitor I -0.141 | ibrutinib 0.065 | [9] -0.086 | ralimetinib -0.013 | [10] -0.132 | [11] 0.004 | [12] -0.019 | [13] 0.008 | [14] -0.076 | [15] -0.019 | [16] 0.014

HMGN4 (UniProt O00479)
inactive: erlotinib 0.015 | [1] 0.238 | [2] 0.063 | [3] -0.056 | [4] 0.017 | [5] 0.048 | [6] 0.293 | [7] 0.201 | [8] -0.044 | IRAK-1-4 Inhibitor I -0.046 | ibrutinib -0.067 | [9] 0.051 | ralimetinib -0.249 | [10] 0 | [11] -0.097 | [12] -0.011 | [13] 0.016 | [14] -0.014 | [15] -0.077 | [16] 0.022

GTF3C5 isoform 3 (UniProt Q9Y5Q8)
Sequence of UniProt Q9Y5Q8 (Q9Y5Q8 whole entry, looked up): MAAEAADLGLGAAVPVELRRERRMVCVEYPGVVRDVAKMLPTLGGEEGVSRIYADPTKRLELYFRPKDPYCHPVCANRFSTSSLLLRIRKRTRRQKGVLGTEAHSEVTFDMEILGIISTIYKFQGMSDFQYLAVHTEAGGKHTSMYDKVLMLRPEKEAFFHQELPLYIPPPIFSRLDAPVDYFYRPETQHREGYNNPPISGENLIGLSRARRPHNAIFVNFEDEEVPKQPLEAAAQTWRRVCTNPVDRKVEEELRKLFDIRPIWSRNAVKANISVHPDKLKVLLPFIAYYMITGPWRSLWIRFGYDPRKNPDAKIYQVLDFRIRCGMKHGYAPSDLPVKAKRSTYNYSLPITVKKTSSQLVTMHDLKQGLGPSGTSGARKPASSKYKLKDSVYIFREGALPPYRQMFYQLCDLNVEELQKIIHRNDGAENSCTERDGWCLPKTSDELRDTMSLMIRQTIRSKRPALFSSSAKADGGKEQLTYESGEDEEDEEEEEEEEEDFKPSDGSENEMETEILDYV
inactive: erlotinib -0.002 | [1] -0.042 | [2] -0.01 | [3] 0.007 | [4] -0.024 | [5] -0.019 | [6] -0.03 | [7] 0.072 | [8] 0.019 | IRAK-1-4 Inhibitor I -0.015 | ibrutinib 0.029 | [9] 0.034 | ralimetinib 0.009 | [10] 0.005 | [11] -0.016 | [12] 0.025 | [13] -0.007 | [14] 0.015 | [15] 0.003 | [16] 0.008

HSPB1 (UniProt P04792)
Sequence of UniProt P04792 (P04792 whole entry, looked up): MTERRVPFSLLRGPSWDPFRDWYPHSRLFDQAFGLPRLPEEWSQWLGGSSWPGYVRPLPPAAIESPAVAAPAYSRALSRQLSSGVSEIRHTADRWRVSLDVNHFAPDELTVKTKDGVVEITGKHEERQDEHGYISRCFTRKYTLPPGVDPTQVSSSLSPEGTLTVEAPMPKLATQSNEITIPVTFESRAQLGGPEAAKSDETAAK
inactive: erlotinib 0.004 | [1] -0.03 | [2] 0.03 | [3] -0.012 | [4] 0.001 | [5] -0.009 | [6] 0.034 | [7] -0.013 | [8] -0.025 | IRAK-1-4 Inhibitor I 0.006 | ibrutinib -0.015 | [9] -0.008 | ralimetinib 0.022 | [10] -0.016 | [11] 0.012 | [12] 0 | [13] 0.016 | [14] -0.117 | [15] 0.006 | [16] 0.003

HNRNPAB isoform 3 (UniProt Q99729)
Sequence of UniProt Q99729 (Q99729 whole entry, looked up): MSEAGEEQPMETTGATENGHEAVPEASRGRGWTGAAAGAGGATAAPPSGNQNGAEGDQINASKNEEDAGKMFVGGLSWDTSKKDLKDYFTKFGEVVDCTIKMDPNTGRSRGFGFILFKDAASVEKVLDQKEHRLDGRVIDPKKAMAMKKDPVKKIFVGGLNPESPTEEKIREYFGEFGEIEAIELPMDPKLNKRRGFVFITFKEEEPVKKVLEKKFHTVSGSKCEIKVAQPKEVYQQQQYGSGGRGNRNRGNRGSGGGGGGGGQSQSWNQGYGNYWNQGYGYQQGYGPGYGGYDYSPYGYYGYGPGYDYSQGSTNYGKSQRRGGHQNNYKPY
inactive: erlotinib -0.032 | [1] -0.214 | [2] 0.017 | [3] -0.007 | [4] 0.002 | [5] -0.001 | [6] -0.012 | [7] 0.003 | [8] 0 | IRAK-1-4 Inhibitor I 0.009 | ibrutinib -0.029 | [9] -0.159 | ralimetinib -0.037 | [10] 0.006 | [11] -0.007 | [12] 0.055 | [13] -0.003 | [14] -0.01 | [15] -0.013 | [16] 0

HDHD5 (UniProt Q9BXW7)
Sequence of UniProt Q9BXW7 (Q9BXW7 whole entry, looked up): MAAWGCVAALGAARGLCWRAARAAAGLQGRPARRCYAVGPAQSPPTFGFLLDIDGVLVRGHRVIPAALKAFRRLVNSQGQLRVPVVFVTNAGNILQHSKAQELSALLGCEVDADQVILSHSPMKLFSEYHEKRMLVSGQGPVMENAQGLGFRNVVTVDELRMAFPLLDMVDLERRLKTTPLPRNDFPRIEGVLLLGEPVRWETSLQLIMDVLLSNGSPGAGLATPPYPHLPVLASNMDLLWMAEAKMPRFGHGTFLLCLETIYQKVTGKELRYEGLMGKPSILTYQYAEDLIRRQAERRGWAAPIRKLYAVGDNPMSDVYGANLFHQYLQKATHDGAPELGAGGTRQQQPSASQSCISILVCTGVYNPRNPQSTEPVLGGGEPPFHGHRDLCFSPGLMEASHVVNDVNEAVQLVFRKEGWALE
inactive: erlotinib -0.015 | [1] -0.038 | [2] 0.012 | [3] 0.07 | [4] 0.022 | [5] -0.006 | [6] -0.027 | [7] -0.023 | [8] -0.05 | IRAK-1-4 Inhibitor I 0.051 | ibrutinib -0.027 | [9] 0.018 | ralimetinib 0 | [10] 0.073 | [11] -0.042 | [12] 0.011 | [13] -0.023 | [14] -0.007 | [15] 0.024 | [16] -0.001

IRAK4 (UniProt Q9NWZ3)
Sequence of UniProt Q9NWZ3 (Q9NWZ3 whole entry, looked up): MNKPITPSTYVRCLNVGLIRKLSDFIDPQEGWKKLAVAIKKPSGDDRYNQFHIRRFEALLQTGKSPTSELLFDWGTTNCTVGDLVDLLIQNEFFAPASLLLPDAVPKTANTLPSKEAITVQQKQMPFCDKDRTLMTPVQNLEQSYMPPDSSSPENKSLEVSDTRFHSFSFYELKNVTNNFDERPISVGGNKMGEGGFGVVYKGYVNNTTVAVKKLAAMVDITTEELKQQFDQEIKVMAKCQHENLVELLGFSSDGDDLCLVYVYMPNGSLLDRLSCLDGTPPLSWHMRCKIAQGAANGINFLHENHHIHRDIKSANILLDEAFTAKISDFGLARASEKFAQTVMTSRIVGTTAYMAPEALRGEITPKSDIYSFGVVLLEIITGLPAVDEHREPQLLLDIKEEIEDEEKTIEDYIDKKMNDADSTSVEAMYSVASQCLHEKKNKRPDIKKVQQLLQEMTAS
active: [7] 0.3
inactive: erlotinib -0.03 | [1] -0.071 | [2] -0.037 | [3] -0.019 | [4] 0.037 | [5] 0.015 | [6] 0.223 | [8] -0.037 | IRAK-1-4 Inhibitor I 0.006 | ibrutinib 0 | [9] 0.195 | ralimetinib 0 | [10] -0.018 | [11] -0.01 | [12] -0.018 | [13] -0.011 | [14] -0.018 | [15] 0.008 | [16] -0.041

HEATR3 (UniProt Q7Z4Q2)
Sequence of UniProt Q7Z4Q2 (Q7Z4Q2 whole entry, looked up): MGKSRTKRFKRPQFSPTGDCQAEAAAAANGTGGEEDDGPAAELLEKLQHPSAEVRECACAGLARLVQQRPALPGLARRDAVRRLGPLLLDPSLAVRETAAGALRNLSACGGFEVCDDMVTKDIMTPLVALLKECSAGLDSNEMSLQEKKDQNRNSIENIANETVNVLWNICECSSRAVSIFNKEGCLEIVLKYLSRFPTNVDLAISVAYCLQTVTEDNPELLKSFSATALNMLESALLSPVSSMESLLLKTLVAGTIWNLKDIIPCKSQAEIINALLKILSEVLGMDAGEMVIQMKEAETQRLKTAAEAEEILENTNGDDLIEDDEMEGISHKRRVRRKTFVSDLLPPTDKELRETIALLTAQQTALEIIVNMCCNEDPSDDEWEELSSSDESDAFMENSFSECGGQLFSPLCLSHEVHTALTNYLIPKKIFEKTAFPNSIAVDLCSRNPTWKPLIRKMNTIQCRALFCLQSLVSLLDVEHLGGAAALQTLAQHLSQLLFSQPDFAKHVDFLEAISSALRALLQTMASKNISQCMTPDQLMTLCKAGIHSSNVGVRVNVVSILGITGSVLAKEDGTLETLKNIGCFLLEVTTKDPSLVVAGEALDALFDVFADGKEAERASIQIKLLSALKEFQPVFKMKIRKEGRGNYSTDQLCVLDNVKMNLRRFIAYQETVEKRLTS
inactive: erlotinib 0.002 | [1] 0.029 | [2] -0.064 | [3] -0.015 | [4] 0.02 | [5] -0.022 | [6] -0.052 | [7] -0.002 | [8] 0.006 | IRAK-1-4 Inhibitor I -0.001 | ibrutinib 0.026 | [9] -0.008 | ralimetinib 0.037 | [10] -0.048 | [11] -0.01 | [12] -0.001 | [13] -0.015 | [14] 0.004 | [15] -0.027 | [16] 0.023

GTF2H1 (UniProt P32780)
inactive: erlotinib 0.044 | [1] 0.008 | [2] 0.012 | [3] -0.032 | [4] -0.011 | [5] 0.003 | [6] -0.013 | [7] 0.029 | [8] -0.005 | IRAK-1-4 Inhibitor I -0.019 | ibrutinib 0.023 | [9] 0.023 | ralimetinib 0.026 | [10] 0.003 | [11] -0.005 | [12] 0.036 | [13] -0.022 | [14] 0.001 | [15] 0.054 | [16] 0.015

HMGA1 (UniProt P17096)
Sequence of UniProt P17096 (P17096 whole entry, looked up): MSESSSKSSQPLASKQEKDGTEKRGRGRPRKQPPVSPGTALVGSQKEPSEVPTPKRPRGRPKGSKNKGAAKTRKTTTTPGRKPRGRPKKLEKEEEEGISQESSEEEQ
inactive: erlotinib -0.037 | [1] -0.053 | [2] -0.001 | [3] -0.026 | [4] -0.053 | [5] -0.007 | [6] 0.026 | [7] 0.036 | [8] 0.013 | IRAK-1-4 Inhibitor I -0.022 | ibrutinib 0.004 | [9] -0.022 | ralimetinib -0.024 | [10] -0.043 | [11] 0.002 | [12] -0.03 | [13] 0.075 | [14] -0.008 | [15] -0.023 | [16] -0.017

HK1 isoform 2 (UniProt P19367)
inactive: erlotinib -0.027 | [1] -0.006 | [2] 0.009 | [3] 0.006 | [4] 0.007 | [5] 0.007 | [6] -0.006 | [7] 0.001 | [8] 0.014 | IRAK-1-4 Inhibitor I -0.002 | ibrutinib -0.007 | [9] 0.005 | ralimetinib -0.008 | [10] 0.021 | [11] -0.029 | [12] -0.029 | [13] 0.025 | [14] 0.023 | [15] 0.016 | [16] 0.008

HDAC3 (UniProt O15379)
inactive: erlotinib 0.061 | [1] -0.035 | [2] 0.056 | [3] -0.008 | [4] -0.001 | [5] 0.01 | [6] 0.019 | [7] -0.017 | [8] 0.029 | IRAK-1-4 Inhibitor I 0.028 | ibrutinib -0.004 | [9] 0 | ralimetinib 0.043 | [10] 0.018 | [11] -0.029 | [12] -0.03 | [13] 0 | [14] -0.003 | [15] -0.082 | [16] -0.007

GSTZ1 (UniProt G3V4T6)
inactive: erlotinib 0.018 | [1] -0.034 | [2] 0.032 | [3] -0.003 | [4] 0.02 | [5] -0.043 | [6] 0.026 | [7] 0.017 | [8] 0.064 | IRAK-1-4 Inhibitor I 0.016 | ibrutinib 0 | [9] 0 | ralimetinib 0.014 | [10] -0.019 | [11] 0.004 | [12] 0.01 | [13] 0.036 | [14] -0.02 | [15] -0.003 | [16] -0.016

ILRUN (UniProt Q9H6K1)
inactive: erlotinib -0.004 | [1] 0.056 | [2] 0.004 | [3] -0.018 | [4] 0.016 | [5] 0.018 | [6] 0.011 | [7] 0.006 | [8] 0.033 | IRAK-1-4 Inhibitor I 0.02 | ibrutinib -0.002 | [9] -0.011 | ralimetinib 0.001 | [10] -0.019 | [11] 0.007 | [12] 0.035 | [13] -0.03 | [14] 0.009 | [15] 0.018 | [16] 0.02
